Measured values as given in PubChem BioAssay (NCATS).
Inconclusive results are not listed. Active and inactive are the calls of the source. Calls come from the whole dose curve; as a rule, active = well fitted curve in the direction sought with a large enough effect; inconclusive = small, poorly fitted or top-dose-only effect, or another doubt; inactive = no such curve, though single readings can be large; an effect the other way counts as inactive or inconclusive.

Key:
[1] = MultiTox-Fluor Cytotoxicity Assay - LYMP1-001 - Dead Cells (AID 946)
Outline: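 LYMP1-001 lymphoblastoid cells (2500/well) treated 16 h at 37 C. Dead-cell protease cleavage of bis-AAF-R110 read at Ex/Em 485/520. Normalized to DMSO and 15 uM tetraoctylammonium bromide; AC50 from Hill fits.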

[2] = Cell Viability - LYMP1-002 - Assay at 16 hr (AID 948)
Outline: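 Acute cytotoxicity is scored as a concentration-dependent fall in intracellular ATP in a human lymphoblastoid line (LYMP1-002) after 16 hr compound exposure at 37 C, measured by luciferase luminescence.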

[3] = MultiTox-Fluor Cytotoxicity Assay - LYMP1-002 - Live Cells (AID 955)
Outline: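 After 16 h compound exposure at 37 C, live LYMP1-002 lymphoblastoid cells (2500/well) were quantified by cleavage of cell-permeant GF-AFC substrate, read at 405/510 nm after 60 min. Concentration-response fitted with Hill equation for AC50.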

[4] = MultiTox-Fluor Cytotoxicity Assay - LYMP1-002 - Dead Cells (AID 960); note: nearly all actives have a fitted effect of over 60% in size
Outline: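 Dead-cell fluorescence (Ex/Em 485/520) after 16 h compound exposure at 37 C of LYMP1-002 lymphoblastoid cells in complete medium; AC50 by Hill equation, with data scaled between DMSO and 15 uM tetraoctylammonium bromide.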

[5] = MultiTox-Fluor Cytotoxicity Assay - LYMP1-003 - Dead Cells (AID 961); note: nearly all actives have a fitted effect of over 70% in size
Outline: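 LYMP1-003 human lymphoblastoid cells (2500/well) exposed to compound 16 h at 37 C in complete medium; dead-cell protease read with bis-AAF-R110 fluorescence (Ex/Em 485/520) after 60 min at room temperature. Normalized to DMSO and 15 uM tetraoctylammonium bromide; AC50 from Hill fit.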

[6] = MultiTox-Fluor Cytotoxicity Assay - LYMP1-003 - Live Cells (AID 962);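 note: cytotoxic hits lower the live-cell protease signal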
Outline: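 Live-cell protease activity (GF-AFC substrate, 405/510 nm, 60 min at room temperature) after 16 h, 37 C compound exposure of human lymphoblastoid LYMP1-003 cells; concentration-response fitted to the Hill equation for AC50.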

[7] = Cell Viability - LYMP1-003 - Assay at 24 hr (AID 963)
Outline: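 Concentration-response qHTS: ATP loss measured by CellTiter-Glo luminescence after 24 h compound exposure at 37 C. Cells were LYMP1-003 human lymphoblastoid, 2500 per well. AC50 derived via standard Hill equation modeling.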

[8] = Cell Viability - LYMP1-003 - Assay at 40 hr (AID 964); note: series mostly up to about 92 µM; nearly all actives have a fitted effect of over 60% in size
Outline: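 Viability is taken as cellular ATP, read by CellTiter-Glo luminescence after 40 h of compound exposure at 37 C. Cells: human lymphoblastoid line LYMP1-003 at 2500/well; AC50 values derived by Hill-equation fitting of concentration-response data.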

[9] = Cell Viability - LYMP2-003 (AID 965);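 note: cells exposed to compounds for 24 h before reading; nearly all actives have a fitted effect of over 50% in size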
Outline: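 Acute cytotoxicity is scored as a concentration-dependent drop in intracellular ATP, measured by luciferase luminescence in human lymphoblastoid cells treated for 24 hours at 37 C. AC50 values derive from Hill-equation modelling.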

[10] = Cell Viability - LYMP2-004 (AID 966); note: nearly all actives have a fitted effect of over 65% in size
Outline: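 AC50 values come from Hill modelling of concentration-dependent loss of intracellular ATP, measured by CellTiter-Glo luminescence. Human LYMP2-004 lymphoblastoid cells (2500/well) were exposed to compound for 24 h at 37 C.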

[11] = Cell Viability - LYMP2-005 (AID 967); note: series mostly up to about 92 µM
Outline: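 qHTS viability screen in LYMP2-005 cells: 24 h at 37 C with compound, ATP luminescence via CellTiter-Glo, AC50 from Hill curves.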

[12] = Cell Viability - LYMP2-009 (AID 968); note: series mostly up to about 92 µM; nearly all actives have a fitted effect of over 55% in size
[13] = Cell Viability - LYMP2-011 (AID 969); note: nearly all actives have a fitted effect of over 60% in size
Outline: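 Cytotoxicity qHTS with ATP content as read-out: lymphoblastoid cells (2500/well) exposed to compound for 24 h at 37 C, then luciferase luminescence measured. Concentration-response data fitted with the standard Hill equation to give AC50.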

[14] = Cell Viability - LYMP2-013 (AID 970); note: series mostly up to about 92 µM; nearly all actives have a fitted effect of over 55% in size
Outline: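 qHTS cytotoxicity: ATP-dependent luminescence (CellTiter-Glo, 30 min room temperature) read after 24 h compound exposure at 37 C of 2500 LYMP2-013 lymphoblastoid cells per well. Concentration-response fitted with Hill equation to give AC50.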

[15] = Cell Viability - LYMP2-015 (AID 971); note: nearly all actives have a fitted effect of over 55% in size
Outline: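 Cytotoxicity readout: decrease in intracellular ATP (CellTiter-Glo luminescence) in 2500 LYMP2-015 lymphoblastoid cells/well after 24 h compound exposure at 37 C. Concentration-response data fitted with the standard Hill equation to give AC50.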

[16] = Cell Viability - LYMP2-017 (AID 972); note: series mostly up to about 92 µM; nearly all actives have a fitted effect of over 55% in size
Outline: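 CellTiter-Glo luminescence (cellular ATP, 30 min RT) measured cytotoxicity after 24 hr compound treatment at 37 C. Cells were a human lymphoblastoid line, LYMP2-017, plated at 2500/well and incubated 5 hr first; concentration-response fitted with Hill equation for AC50.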

[17] = Cell Viability - LYMP2-019 (AID 973); note: nearly all actives have a fitted effect of over 55% in size
Outline: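 AC50 values come from Hill-equation fits of luminescent intracellular ATP (CellTiter-Glo, 30 min, room temperature) following 24 h compound exposure at 37 C. Cells: LYMP2-019 lymphoblastoid line, 2500 per well, in complete culture medium.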

[18] = Cell Viability - LYMP2-021 (AID 974); note: nearly all actives have a fitted effect of over 55% in size
Outline: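 AC50 values come from Hill-equation fits to CellTiter-Glo luminescence (ATP content), read after 24 hour compound exposure at 37 C of 2500 LYMP2-021 lymphoblastoid cells/well; tetraoctylammonium bromide as positive control.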

[19] = Cell Viability - LYMP2-023 (AID 975)
Outline: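 Intracellular ATP, read by CellTiter-Glo luminescence, reports viability after 24 hr compound exposure at 37 C. 2500 lymphoblastoid cells/well (LYMP2-023) seeded 5 hr beforehand; Hill fits give AC50; positive control tetraoctylammonium bromide.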

[20] = MultiTox-Fluor Cytotoxicity Assay - LYMP1-001 - Live Cells (AID 947)

Measured: Potency

NC(=O)CCCCC(N)=O
not listed: [20]
inactive: all other assays above

OCCO
not listed: [20]
inactive: all other assays above

C=CCCCCCC
not listed: [20]
inactive: all other assays above

CCC(C)(C)C
not listed: [2] | [7] | [13]
inactive: all other assays above

Cc1cccc(C)c1O
not listed: [1]
inactive: all other assays above

Cc1ccc2c(c1[N+](=O)[O-])C(=O)c1ccccc1C2=O
not listed: [7] | [13] | [20]
inactive: all other assays above

Nc1ccc([N+](=O)[O-])c(N)c1
not listed: [2] | [3]
inactive: all other assays above

BrC(Br)C(Br)Br
not listed: [1]
inactive: all other assays above

CC(N)CN (stereo unspecified)
not listed: [7] | [20]
inactive: all other assays above

CCc1ccccc1O
not listed: [2] | [4] | [7] | [18]
inactive: all other assays above

O=C(O)c1ccccc1Cl
not listed: [16] | [20]
inactive: all other assays above

O=C(O)/C=C/C(=O)O
not listed: [4] | [20]
inactive: all other assays above

CCCCCCCCC
not listed: [16] | [20]
inactive: all other assays above

Cc1ccc(C)c([N+](=O)[O-])c1
not listed: [2] | [7] | [18] | [20]
inactive: all other assays above

C=C(C)C(=O)OCCCCCC
not listed: [18] | [20]
inactive: all other assays above

COc1ccccc1[N+](=O)[O-]
not listed: [18] | [20]
inactive: all other assays above

CC(=O)c1nccs1
not listed: [2] | [3] | [18]
inactive: all other assays above

O=C(O)c1cc(Cl)cc(Cl)c1
not listed: [2] | [3] | [11]
inactive: all other assays above
